Results published in PubChem BioAssay.

Each molecule was assayed on Neuregulin-1 EGF-like domain (assay: binders of neuregulin-1 EGF-like domain, primary screen, biochemical, small-molecule microarray, 635 nm fluorescence (AID 1081;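 further: binding of the protein to compounds printed on small-molecule microarray slides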)). Conditions: small-molecule microarray binding, higher = more signal.

| Structure (SMILES) | composite z-score |
| --- | --- |
| O=C1O[C@@H](c2ccccc2)[C@@H](c2ccccc2)N2[C@@H](c3ccc(O)cc3)[C@]3(C(=O)Nc4ccc(C#CC5=CCCCC5)cc43)[C@@H](C(=O)N3CCN(c4ncccn4)CC3)[C@H]12 | 1.2 |
| CC(C)C[C@@H]1NC(=O)[C@H]2C[C@@H](C(=O)NCCCCCC[N+](C)(C)C)[C@@H](c3cccc(OCCO)c3)N2C1=O | 1.34 |
| CCOC(=O)C[C@H]1[C@H](OC(=O)c2ccccc2-c2ccccc2)[C@@H](NC(=O)c2ccc3ccccc3n2)c2cc(OCCCO)ccc2N1C(=O)c1ccc2ccccc2n1 | 0.0721 |
| C[C@H]1C2=C3C(CC[C@H]4C(OCc5ccc(F)cc5C(F)(F)F)OC[C@](C)([C@@H]34)N(C(=O)OC(C)(C)C)C2)C(CO)C1CO (stereo not given in full) | 0.572 |
| CCOc1cc(C(O)C2C=CC3C(=O)N(C)C(=O)C3N2N2CCCCC2)ccc1O (stereo not given) | 0.496 |
| C=C(COC)/C(=C/C[C@@H](OC(=O)c1ccncc1)c1cccc(OCCO)c1)c1cnc2ccccc2c1 | 1.2 |
| C=C(CCCC)/C(=C/C[C@@H](OC(C)=O)c1ccc(CO)o1)c1cc(C(=O)OC)ccc1OC | 1.28 |
| CC(C)(C)OC(=O)CC[C@]1(C(=O)NCCN2CCOCC2)N=C(c2ccc(OCCCO)cc2)O[C@H]1c1ccccc1N=[N+]=[N-] | 1.39 |
| Cc1ccc(S[C@]2(C(=O)NCC(F)(F)F)CC(=O)N(Cc3ccccc3)[C@@H]2c2ccc(CO)cc2)cc1 | 0.463 |
| COc1ccc(C#Cc2ccc3c(c2)[C@]2(C(=O)N3)[C@H](C(=O)N3CCc4cc(OC)c(OC)cc4C3)[C@H]3C(=O)O[C@H](c4ccccc4)[C@H](c4ccccc4)N3[C@@H]2c2ccc(O)cc2)cc1 | 1.19 |
| CN1C(=O)[C@@]2(CCS(=O)(=O)c3ccccc3)N=C(c3ccc(OCCCO)cc3)O[C@H]2c2ccccc21 | 1.34 |
| CC(C)C(=C=CC[C@@H](O)c1ccccc1OCCO)C[C@@H](O)COCc1ccccc1 | 0.865 |
| COc1ccc(C(O)C2C=CC3C(=O)N(Cc4ccccc4)C(=O)C3N2n2cnnc2)c2ccccc12 (stereo not given) | 1.32 |
| CCOC(=O)C[C@H]1[C@H](OC(=O)c2ccccc2-c2ccccc2)[C@@H](NC(=O)CC(C)C)c2cc(OCCCO)ccc2N1C(=O)c1ccc2ccccc2n1 | 0.324 |
| C=CC[C@H](OC(=O)Nc1ccc(OC)cc1)c1ccc(O)c2ccccc12 | 0.933 |
| COc1ccc(C(O)C2C=CC3C(=O)N(c4ccccc4)C(=O)C3N2Nc2ccccc2)cc1OCc1ccccc1 (stereo not given) | 1.15 |
| O=C1NC(=O)C2C1C=CC(C(O)c1cc(C(F)(F)F)cc(C(F)(F)F)c1)N2Nc1ccc(Cl)cc1Cl (stereo not given) | 0.766 |
| C=CCC(OC(C)=O)[C@@H]1[C@@H](N(Cc2cc3ccccc3o2)C(=O)Cc2ccc(F)cc2)c2cc(OCCCO)ccc2N1C(=O)c1ccc2ccccc2n1 (stereo not given in full) | -0.275 |

| Structure (SMILES) | composite z-score |
| --- | --- |
| COCCOC(=O)N1C(=O)[C@@]2(c3cc(C#CC4=CCCCC4)ccc31)[C@H](c1ccc(O)cc1)N1[C@H](c3ccccc3)[C@H](c3ccccc3)OC(=O)[C@H]1[C@@H]2C(=O)Nc1nc2ccccc2s1 | 1.23 |
| COCCOC(=O)N1C(=O)[C@@]2(c3cc(C#CC4(O)CCCCCC4)ccc31)[C@H](C(N)=O)[C@H]1C(=O)O[C@H](c3ccccc3)[C@H](c3ccccc3)N1[C@@H]2c1ccc(O)cc1 | 1.28 |
| COC(=O)[C@H](Cc1ccccc1)N1CC(/C=C/C2CC2)=C[C@@H]1[C@@H](O)Cc1ccccc1 | 1.11 |
| C=C(/C(=C/C[C@@H](OC(=O)c1ccncc1)c1ccccc1OCCO)c1cc(C(=O)OC)ccc1OC)C(C)C | 1.1 |
| COc1cc(CO)cc(I)c1O[C@H]1C=C(C(=O)NCCO)C[C@@H](N(Cc2ccc(F)cc2)C(=O)C2CCCO2)[C@@H]1O (stereo not given in full) | 0.547 |
| NC(=O)NCC#Cc1ccc2c(c1)[C@]1(C(=O)N2)[C@H](c2ccc(O)cc2)N2[C@H](c3ccccc3)[C@H](c3ccccc3)OC(=O)[C@H]2[C@@H]1C(=O)Nc1nc2ccccc2s1 | 0.633 |
| CCOC(=O)C1=CC[C@@H](c2cc(Cl)ccc2Cl)N(S(=O)(=O)c2ccc(C)cc2)[C@H]1c1ccc(OC)cc1 | 0.13 |
| COc1ccc(NN2C(C(O)c3ccccn3)C=CC3C(=O)N(C4CCCCC4)C(=O)C32)cc1 (stereo not given) | 1.17 |
| COc1ccc([Si](C)(C)[C@H]2[C@H](CCO)O[C@@]3(C(=O)N(Cc4cccc(N5CCCCC5=O)c4)c4ccccc43)[C@@H]2C)cc1 | 1.2 |
| CCCC[C@@H]1C[C@H]1[C@@H](NC(=O)c1cccnc1)c1ccc(-c2ccccc2)cc1 | -0.655 |
| C=CCNC(=O)[C@@H]1[C@H]2C(=O)O[C@H](c3ccccc3)[C@H](c3ccccc3)N2[C@H](c2ccc(OCCO)cc2)[C@@]12C(=O)N(C(=O)OCCOC)c1ccc(C#CC3=CCCCC3)cc12 | 1.17 |
| CC(C)NC(=O)[C@@]1(C)c2ccccc2C(=O)N(C(C)C)[C@H]1c1ccc(CO)cc1 | -0.643 |
| COCCOC(=O)N1C(=O)[C@@]2(c3cc(C#CC4(O)CCCCCC4)ccc31)[C@H](c1ccccc1OCCO)N1[C@H](c3ccccc3)[C@H](c3ccccc3)OC(=O)[C@H]1[C@@H]2C(N)=O | 1.16 |
| O=C1c2ccccc2[C@](Cc2ccccc2I)(C(=O)NCc2ccccc2)[C@H](c2ccc(CO)cc2)N1C1CCCCC1 | 1.27 |
| COC(=O)[C@@]1(Cc2ccc(OC)cc2)[C@H]2c3cc(C(=O)N(C)C)n(Cc4ccccc4)c3C[C@H]2CN1C(=O)c1ccccc1 | 0.828 |
| COC(=O)[C@]1(CCS(=O)(=O)c2ccccc2)N=C(c2ccc(OCCCO)cc2)O[C@@H]1c1ccccc1CN=[N+]=[N-] | 1.35 |
| CC(C)(C)OC(=O)CC[C@]1(C(=O)N2CCOCC2)N=C(c2ccc(OCCCO)cc2)O[C@H]1c1ccccc1 | 0.548 |
